# The list shows a part of the results. Records with an inconclusive call do not appear. The source made the active and inactive calls. Calls come from the whole dose curve; as a rule, active = well fitted inhibition curve with a large enough effect; inconclusive = small, poorly fitted or top-dose-only effect; inactive = flat fitted curve, though single readings scatter.
# Molecular target: Dual specificity protein kinase CLK4 (Homo sapiens) (UniProt Q9HAZ1)
# Assay: Confirmation Assay for Inhibitors of CDC-like Kinase 4 (Kinase-Glo Assay): SAR round 2
# Conditions: recombinant Clk4, Kinase-Glo ATP luminescence, 4.5 h
# Protocol: NIH Molecular Libraries Probe Production Centers Network [MLPCN] NIH Chemical Genomics Center [NCGC] MLPCN Grant: 1R03MH084827-01 Assay Submitter (PI): Tom Misteli NCGC Assay Overview: Clk4 (Invitrogen, cat# PV3839) was assayed using ATP and the RS repeat peptide (AnaSpec cat # 61722) as substrates. Following the Clk4 reaction, the remaining ATP levels were detected using Promega Kinase-Glo technology wherein the remaining ATP from the kinase reaction is detected using Ultra-Glo luciferase and D-luciferin which generates a bioluminescence signal from the ATP. The positive control for the assay was TG003 (Sigma-Aldrich, cat# 300801-52-9) which has been described as an inhibitor of Clk 4[1].
# NCGC Assay Protocol Summary: Two uL/well of substrate-buffer solution (100 uM RS peptide, 1 uM ATP, 25 mM Tris pH7.5, 10 mM MgCl2, 0.5 mM EGTA, 2.5 mM DTT, 0.01% Triton X-100 final concentration) was dispensed into 1536-well, assay plates (Greiner, solid white medium-binding plates) with Aurora Discovery BioRAPTR Flying Reagent Dispenser (FRD; Beckton-Dickenson). Using a Kalypsys pin tool equipped with a 1536-pin tool, 23 nL of compound solution was transferred to the assay plate. […] Luminescence was detected with the ViewLux plate reader (Perkin Elmer, Waltham, MA) after 5 min incubation using a 5 second exposure time and 2x binning.
# Chain of Dual specificity protein kinase CLK4 (Homo sapiens) (Q9HAZ1 whole entry, looked up): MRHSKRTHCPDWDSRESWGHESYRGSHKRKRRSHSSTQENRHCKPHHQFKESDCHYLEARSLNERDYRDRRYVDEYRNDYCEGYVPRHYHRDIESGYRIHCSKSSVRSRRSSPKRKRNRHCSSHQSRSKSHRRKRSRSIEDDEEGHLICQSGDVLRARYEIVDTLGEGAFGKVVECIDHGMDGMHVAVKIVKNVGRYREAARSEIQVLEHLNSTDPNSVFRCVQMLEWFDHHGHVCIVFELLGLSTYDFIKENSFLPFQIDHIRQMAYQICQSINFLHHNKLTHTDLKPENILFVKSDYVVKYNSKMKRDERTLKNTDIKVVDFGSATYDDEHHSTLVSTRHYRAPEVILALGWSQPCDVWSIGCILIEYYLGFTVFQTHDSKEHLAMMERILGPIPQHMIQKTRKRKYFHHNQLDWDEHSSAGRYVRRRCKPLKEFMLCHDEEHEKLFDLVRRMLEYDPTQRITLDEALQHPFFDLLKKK
row,SMILES,Potency
1,c1nc(N2CCOCC2)c2cc(-c3ccc4c(c3)OCO4)ccc2n1,104 nM (active)

# Reference: PubChem BioAssay AID493204 (National Center for Advancing Translational Sciences (NCATS), 2011)
